As usually defined, the inhibition is the change of the read-out against control, counted positive when it falls.

A number with no mark means an inactive call. For some of these results: Measured potencies and affinities stand elsewhere. The source made the active and inactive calls. Unless noted, no rule for the calls is given here.

A short description of assay [1]: antimalarial activity against Dd2 strain (AID 2302;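 active = growth inhibition above 50% at the single 2 µM test dose, taken to imply half-maximal potency below 2 µM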;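 also: 0% = DMSO untreated growth and 100% = chloroquine plus artemisinin killed control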). The conditions noted are these: P. falciparum Dd2 in RBCs, LDH growth readout, 72 h; at 2 µM; hits give high values.
The nature of assay [2]: HepG2 cytotoxicity, primary screen, cytotoxicity control for P. falciparum antimalarial project, cell-based, ATP luminescence (AID 2303;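 active = inhibition above 50%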;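 also: 0% = DMSO wells and 100% = digitonin-killed cells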). The conditions noted are these: HepG2 viability, 24-48 h, at 10 µM, hits give high values.
For assay [3], the target named is L-lactate dehydrogenase (Plasmodium falciparum (isolate CDC / Honduras)) (UniProt Q27743). The assay is described as follows: PfLDH activity inhibition – cell lysate, 3D7 strain, counter-screen for P. falciparum growth inhibition project (AID 2304).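 Also: 0% = vehicle and 100% = reference inhibitor.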 The conditions noted are these: P. falciparum 3D7 crude extract, LDH APAD/NBT absorbance; at 2 µM; hits give high values. (The purpose of a counterscreen is to sort out artefacts and off-target activity.)

Assay [4] can be described thus: inhibition of 3D7 malaria parasite growth – strain 3D7 (AID 2306).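 Also: 0% = DMSO wells and 100% = chloroquine plus artemisinin control wells.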 Conditions: P. falciparum 3D7 erythrocytic growth, LDH absorbance, 72 h; at 2 µM; hits give high values.
For assay [5], the target named is Calcium-dependent protein kinase 1 (Plasmodium falciparum (isolate 3D7)) (UniProt P62344). Nature of the assay: PfCDPK1 kinase inhibitors, biochemical, TCAMS library (AID 1159585; cut-off not given, nearly all actives have IC50 up to about 0.98 µM;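 also: inhibitors leave more ATP so luminescence rises with inhibition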). The conditions noted are these: recombinant PfCDPK1, Kinase-Glo ATP depletion luminescence.
Assay [6] addresses Plasmodium falciparum protein kinase 6 (PK6, PF3D7_1337100) (UniProt Q8IDW1). Nature of the assay: PfPK6 kinase inhibitors, biochemical, TCAMS library (AID 1159586). Conditions: recombinant PfPK6, Kinase-Glo ATP depletion luminescence. In general terms: Kinase-Glo reads ATP consumption through a luciferase reaction.
Assay [7] concerns the target Protein kinase 7 (PK7), Plasmodium falciparum 3D7 (PF3D7_0213400) (UniProt Q7YTF7). Nature of the assay: inhibition of Plasmodium PK7 catalytic activity – biochemical, TCAMS antimalarial set, Kinase-Glo luminescence (AID 1159587). The conditions noted are these: recombinant PfPK7, Kinase-Glo ATP depletion luminescence.
Assay [8] addresses Calcium-dependent protein kinase 4 (Plasmodium falciparum (isolate 3D7)) (UniProt Q8IBS5). Nature of the assay: PfCDPK4 kinase inhibitors, biochemical, TCAMS library (AID 1159588; cut-off not given, nearly all actives have IC50 up to about 0.91 µM). The conditions noted are these: recombinant PfCDPK4, Kinase-Glo ATP depletion luminescence.

Sequence of Protein kinase 7 (PK7), Plasmodium falciparum 3D7 (PF3D7_0213400) (Q7YTF7 1-343): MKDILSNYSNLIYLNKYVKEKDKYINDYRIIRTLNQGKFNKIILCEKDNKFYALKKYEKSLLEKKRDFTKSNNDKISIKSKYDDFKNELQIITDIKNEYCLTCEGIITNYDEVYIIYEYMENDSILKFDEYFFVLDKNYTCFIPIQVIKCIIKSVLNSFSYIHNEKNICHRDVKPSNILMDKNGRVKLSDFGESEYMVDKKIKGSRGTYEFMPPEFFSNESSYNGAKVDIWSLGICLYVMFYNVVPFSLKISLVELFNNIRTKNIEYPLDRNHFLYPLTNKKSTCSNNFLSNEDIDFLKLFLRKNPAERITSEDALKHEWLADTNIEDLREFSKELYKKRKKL
Sequence of Calcium-dependent protein kinase 1 (Plasmodium falciparum (isolate 3D7)) (P62344 whole entry, looked up): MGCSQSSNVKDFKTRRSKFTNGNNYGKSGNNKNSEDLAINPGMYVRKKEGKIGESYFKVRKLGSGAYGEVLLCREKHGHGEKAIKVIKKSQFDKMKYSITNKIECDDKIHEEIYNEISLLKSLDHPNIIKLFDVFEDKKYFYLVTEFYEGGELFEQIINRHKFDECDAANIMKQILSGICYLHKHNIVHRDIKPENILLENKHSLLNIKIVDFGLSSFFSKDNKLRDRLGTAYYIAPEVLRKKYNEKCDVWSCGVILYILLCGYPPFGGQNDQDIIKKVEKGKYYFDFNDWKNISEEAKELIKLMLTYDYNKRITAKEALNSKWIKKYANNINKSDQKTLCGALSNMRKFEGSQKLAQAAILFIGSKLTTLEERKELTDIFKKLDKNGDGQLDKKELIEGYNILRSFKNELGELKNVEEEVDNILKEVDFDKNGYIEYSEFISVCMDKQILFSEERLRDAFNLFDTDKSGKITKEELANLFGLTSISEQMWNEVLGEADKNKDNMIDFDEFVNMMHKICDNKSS
Sequence of Plasmodium falciparum protein kinase 6 (PK6, PF3D7_1337100) (Q8IDW1 1-305): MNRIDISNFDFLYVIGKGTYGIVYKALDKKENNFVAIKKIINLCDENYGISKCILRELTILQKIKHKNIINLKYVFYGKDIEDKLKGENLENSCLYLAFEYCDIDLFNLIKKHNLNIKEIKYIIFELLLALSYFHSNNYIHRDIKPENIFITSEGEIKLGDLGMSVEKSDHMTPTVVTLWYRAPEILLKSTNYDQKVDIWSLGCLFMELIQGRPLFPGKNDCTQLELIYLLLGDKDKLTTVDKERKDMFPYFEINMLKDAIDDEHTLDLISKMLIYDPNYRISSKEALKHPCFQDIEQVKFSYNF
Sequence of L-lactate dehydrogenase (Plasmodium falciparum (isolate CDC / Honduras)) (Q27743 whole entry, looked up): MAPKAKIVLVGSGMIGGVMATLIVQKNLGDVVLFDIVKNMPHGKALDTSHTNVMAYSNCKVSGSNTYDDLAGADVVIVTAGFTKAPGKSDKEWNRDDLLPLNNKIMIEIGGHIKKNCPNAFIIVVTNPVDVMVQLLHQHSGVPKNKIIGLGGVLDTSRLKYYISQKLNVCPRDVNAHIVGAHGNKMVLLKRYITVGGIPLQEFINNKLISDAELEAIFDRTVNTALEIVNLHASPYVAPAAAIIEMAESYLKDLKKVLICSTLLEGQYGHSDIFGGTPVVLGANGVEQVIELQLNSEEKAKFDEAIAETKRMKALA
Sequence of Calcium-dependent protein kinase 4 (Plasmodium falciparum (isolate 3D7)) (Q8IBS5 whole entry, looked up): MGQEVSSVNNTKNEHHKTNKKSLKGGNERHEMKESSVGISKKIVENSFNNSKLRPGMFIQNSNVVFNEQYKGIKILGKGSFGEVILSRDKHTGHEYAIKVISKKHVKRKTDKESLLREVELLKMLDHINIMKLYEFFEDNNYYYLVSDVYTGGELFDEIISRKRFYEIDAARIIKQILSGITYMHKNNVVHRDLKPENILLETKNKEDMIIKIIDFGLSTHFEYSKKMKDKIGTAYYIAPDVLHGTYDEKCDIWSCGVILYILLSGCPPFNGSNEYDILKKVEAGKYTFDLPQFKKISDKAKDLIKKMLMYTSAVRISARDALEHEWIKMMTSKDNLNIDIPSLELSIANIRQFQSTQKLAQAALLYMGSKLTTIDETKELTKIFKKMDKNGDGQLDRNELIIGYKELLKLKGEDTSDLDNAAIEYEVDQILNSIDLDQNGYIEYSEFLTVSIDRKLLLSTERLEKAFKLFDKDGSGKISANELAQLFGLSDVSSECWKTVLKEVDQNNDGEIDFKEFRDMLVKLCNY

For `CN(C)c1ccc(CN2CCCCC(NC(=O)c3cc(-c4ccccc4Cl)cs3)C2)cc1` (stereo not given), the growth inhibition in assay [1] is 14%; in assay [4], 91% (active). Moreover, the inhibition was 10% in assay [2] and -3% in assay [3]. The outcome in assay [5], in assay [6], in assay [7] and in assay [8] was inactive.

For `Cc1cc(-c2ccc3c(c2)CCN(CCCOc2ccc4c(c2)CCN4C(=O)/C=C/c2ccccc2Cl)CC3)no1`, the growth inhibition was 50% (active) in assay [1] and 88% (active) in assay [4]. For the same molecule, the inhibition in assay [2] is 52% (active); in assay [3], 1%. Further, the result in assay [5], in assay [6], in assay [7] and in assay [8] was inactive.

As for `CSC1=NC2(CC(c3cccc(C)c3)c3cc(Cl)c(O)cc3O2)CC(C)(C)N1` (stereo not given), the growth inhibition is 73% (active) in assay [1] and 100% (active) in assay [4]. Further, the inhibition was 0% in assay [2] and 4% in assay [3]. For the same molecule, the result in assay [5], in assay [6], in assay [7] and in assay [8] was inactive.

On to `CCOCc1cnc(C)nc1CNC(=O)c1c(C)[nH]c2ccc(C)cc12`, for which the growth inhibition in assay [1] was 65% (active); in assay [4], 84% (active). The inhibition in assay [2] was 8%; in assay [3], 3%. The outcome in assay [5], in assay [6], in assay [7] and in assay [8] was inactive.

With `COc1ccccc1C(C)NCC(=O)Nc1ccccc1Sc1ccccc1` (stereo not given), the growth inhibition is 7% in assay [1] and 89% (active) in assay [4]. Also, the values for the inhibition in assay [2] and in assay [3] were -7% and -1%, respectively. Besides, the result in assay [5], in assay [6], in assay [7] and in assay [8] was inactive.

Turning to `Cc1ccc2nc(C)cc(NN=Cc3ccc([N+](=O)[O-])cc3)c2c1`, the growth inhibition is 15% in assay [1] and 102% (active) in assay [4]. Moreover, the inhibition in assay [2] was 10%; in assay [3], 3%. Moreover, the outcome in assay [5], in assay [6], in assay [7] and in assay [8] was inactive.

In the case of `COc1cc(Nc2nccc(N3CCC(NC(=O)Nc4cccc(C(C)=O)c4)C3)n2)cc(OC)c1OC` (stereo not given), the growth inhibition is 34% in assay [1] and 91% (active) in assay [4]. Further, the results for the inhibition in assay [2] and in assay [3] were 8% and -3%, respectively. Besides, the outcome in assay [5], in assay [6], in assay [7] and in assay [8] was inactive.

For the molecule `COc1ccc(O)c(C(=O)c2cc(C(=O)NC3CCCCC3)c(=O)n(C3CCCCC3)c2)c1`, the growth inhibition was 62% (active) in assay [1] and 99% (active) in assay [4]. Also, the figures for the inhibition in assay [2] and in assay [3] were 8% and 3%, respectively. Moreover, the outcome in assay [5], in assay [6], in assay [7] and in assay [8] was inactive.

In the case of `C=Cc1sc(CNCCCNc2cc(=O)c3ccccc3[nH]2)c(C)c1Br`, the growth inhibition in assay [1] was 35%; in assay [4], 94% (active). Moreover, the inhibition was -5% in assay [2] and -6% in assay [3]. The outcome in assay [5], in assay [6], in assay [7] and in assay [8] was inactive.

Regarding `CSc1ccc2ccccc2c1CCNCCCCNCCc1c(SC)ccc2ccccc12`, the values for the growth inhibition in assay [1] and in assay [4] were 60% (active) and 101% (active), respectively. Moreover, the figures for the inhibition in assay [2] and in assay [3] were 99% (active) and 3%, respectively. Further, the outcome in assay [5], in assay [6], in assay [7] and in assay [8] was inactive.

With `CC(=O)Nc1ccc(C(=O)Nc2cccc(-c3ccc(-c4nc5ccccc5[nH]4)s3)c2)cn1`, the growth inhibition in assay [1] is 91% (active); in assay [4] it was 101% (active). Moreover, the inhibition was 9% in assay [2] and 2% in assay [3]. The result in assay [5], in assay [6], in assay [7] and in assay [8] was inactive.

As to `Oc1ccc(CCNc2nc(N/N=C/c3ccc(Cl)cc3)nc(N3CCNCC3)n2)cc1`, the growth inhibition in assay [1] was 68% (active); in assay [4], 100% (active). Besides, the inhibition in assay [2] is 14%; in assay [3], 5%. Moreover, the result in assay [5], in assay [6], in assay [7] and in assay [8] was inactive.

Take `CCN1CCN(c2cc(C)c3cc(NC(=O)c4cccc(Cl)c4)ccc3n2)CC1`: the growth inhibition in assay [1] is 58% (active); in assay [4] it was 100% (active). Moreover, the figures for the inhibition in assay [2] and in assay [3] were 4% and -4%, respectively. Moreover, the result in assay [5], in assay [6], in assay [7] and in assay [8] was inactive.

For the molecule `O=c1cc(NCCCNCc2csc(Br)c2Sc2ccc(Cl)cc2)[nH]c2ccccc12`, the values for the growth inhibition in assay [1] and in assay [4] were 83% (active) and 95% (active), respectively. Also, the figures for the inhibition in assay [2] and in assay [3] were 5% and 7%, respectively. Moreover, the outcome in assay [5], in assay [6], in assay [7] and in assay [8] was inactive.

Regarding `Cc1cc(NC(=O)Nc2ccc(N(C)C)cc2)c2cc(Cl)ccc2n1`, the growth inhibition in assay [1] is 50% (active); in assay [4], 100% (active). For the same molecule, the inhibition in assay [2] is -4%; in assay [3] it was 3%. Besides, the outcome in assay [5], in assay [6], in assay [7] and in assay [8] was inactive.

Take `Cn1nccc1C(=O)NCCNCc1cccc(-c2ccc(-c3nc4ccc(C(F)(F)F)cc4[nH]3)cc2)c1`: the values for the growth inhibition in assay [1] and in assay [4] were 98% (active) and 102% (active), respectively. The inhibition in assay [2] is 51% (active); in assay [3], -1%. The result in assay [5], in assay [6], in assay [7] and in assay [8] was inactive.

Take `Cn1ccnc1CNC(=O)c1ccc(-c2cccc(-c3nc4ccc(F)cc4[nH]3)c2)cc1`: the figures for the growth inhibition in assay [1] and in assay [4] were 8% and 96% (active), respectively. Also, the inhibition in assay [2] was 8%; in assay [3], 7%. In addition, the outcome in assay [5], in assay [6], in assay [7] and in assay [8] was inactive.

In the case of `CN(C)Cc1ccc(O)c(-c2ccc(C(C)(C)C)cc2)n1`, the growth inhibition in assay [1] was 25%; in assay [4], 86% (active). The inhibition is -1% in assay [2] and -5% in assay [3]. Further, the outcome in assay [5], in assay [6], in assay [7] and in assay [8] was inactive.

For `O=C(c1ccc(Cl)cc1)C1CCN(CCCOc2ccc3c(c2)CCNCC3)CC1`, the growth inhibition is 23% in assay [1] and 93% (active) in assay [4]. For the same molecule, the inhibition was 78% (active) in assay [2] and -2% in assay [3]. Besides, the outcome in assay [5], in assay [6], in assay [7] and in assay [8] was inactive.

Consider `CCc1sc(N2CCN(C)CC2)nc1C(=O)Nc1ccc(F)cc1C(F)(F)F`, for which the growth inhibition in assay [1] is 98% (active); in assay [4] it was 101% (active). The inhibition was -1% in assay [2] and 5% in assay [3]. Besides, the outcome in assay [5], in assay [6], in assay [7] and in assay [8] was inactive.

Values taken from PubChem BioAssay.
